# ChEMBL document CHEMBL3988442, “University of Dundee, Small-Polar-MMV Screening Library” (2021)
# In all, about 48,000 compounds went through this assay and about 13,000 (27%) showed an effect of 50% or more. The list shows a part of the results.
# Tested on: Wolbachia pipientis
# Assay: Anti-Wolbachia Cell-Based Screen
# Assay type: functional
# Design: scale not given: in the data most compounds retested in dose-response had high values
# Settings: 5 µM
row,Compound,Percent Effect
1,CCN(C)CC1CCN(C(=O)NCCC2Cc3ccccc3C2)C1 (stereo unspecified),-23.1%
2,CCN1CCO[C@]2(CCC[C@H]2COCc2csc(C)n2)C1.O=C(O)C(F)(F)F.O=C(O)C(F)(F)F,-10.73%
3,COc1ccc(CN2CCCCCC2c2cccs2)c(O)c1 (stereo unspecified),114.4%
4,CC(CNC(=O)C1(c2ccc(F)cc2)CC1)CN1CCCC1=O (stereo unspecified),-3.318%
5,O=c1[nH]c2c(c(=O)n1C1CCCCC1)CCC2Nc1ccccc1Cl (stereo unspecified),4.437%
6,COCC(=O)N1CCCCC1c1nc(CN(C)C(C)=O)cc(N(C)C)n1 (stereo unspecified),103.1%
7,COCCNc1ccc(CNC(=O)C2COc3ccccc32)cc1 (stereo unspecified),-1.749%
8,O=C1CC[C@@H](C(=O)N2CCc3[nH]nc(COc4cccc(Cl)c4)c3C2)N1,3.497%
9,CCN(CC)C(=O)[C@@H]1C[C@H](NC(=O)c2ccn(C(C)(C)C)c2)CN1C,-2.667%
10,CN(CCC1CCOCC1)C(=O)C1CCC(=O)N(Cc2ccccn2)C1 (stereo unspecified),12.01%
11,O=C(NC1CCS(=O)(=O)c2ccccc21)c1cccs1 (stereo unspecified),3.993%
12,CN1CC[C@]2(CN(Cc3cccs3)C[C@H]2c2ccccc2)C1=O,-2.755%
13,O[C@@H]1CN(Cc2cccnc2)C[C@H]1Oc1ccccc1,103.4%
14,Cc1cc(-c2cnn(CCNC(=O)c3cc[nH]n3)c2C2CC2)on1,115.4%
15,Cn1cc(CNC(=O)C2CCCN(Cc3cccc(F)c3)C2)cn1 (stereo unspecified),-5.601%
16,COCCN(C)C(=O)c1ccc2onc(-c3coc(C)n3)c2c1,3.529%
17,CCc1csc(C2CCCN(C(=O)c3ccc(=O)n(C)n3)C2)n1 (stereo unspecified),-0.1419%
18,COc1ccc(CN2CCOC[C@H](OCCC(C)C)C2)cc1,0.3051%
19,O=C(Nc1ccccc1)C1CN(C(=O)c2cccs2)CC12CCOCC2 (stereo unspecified),-0.3117%
20,c1cnc(-c2nc(CN3CCn4c(nnc4C4CC4)C3)cs2)nc1,13.95%
21,Cc1ncc2c(n1)CN(Cc1nc(-c3cccs3)no1)CC2,104.1%
22,N#Cc1cccc(NS(=O)(=O)c2ccc(C(=O)O)cc2F)c1,100.6%
23,COCc1nc(N(C)CCSc2ccccc2)c2cnn(C)c2n1,-20.02%
24,CN1CCCCC12CCN(C(=O)c1cccn1C)CC2.O=C(O)C(F)(F)F,-9.83%
25,CCOc1ccc(CNC(C)c2cccc(S(=O)(=O)NC)c2)cc1 (stereo unspecified),0.3734%
26,CC(C)N1CCCn2nc(C(=O)NCCc3c[nH]cn3)cc2C1,-16.95%

row,Compound,Percent Effect
1,Cc1n[nH]c(C2CN(CC(=O)NCc3ccco3)CCO2)n1 (stereo unspecified),14.88%
2,Cn1ncc2c(N3CCCN(C(=O)c4ccsc4)CC3)ncnc21,109.6%
3,CCOC1COC2(CCN(c3ncc(C)cn3)CC2)C1 (stereo unspecified),100.2%
4,CCc1nc(C#N)c(N2CCC(c3nc(-c4ccccc4)no3)CC2)o1,-18.26%
5,CNCC[C@H]1CC(C)(C)Oc2ccc(OC)cc21,108.6%
6,NS(=O)(=O)c1cnc(NCC2(c3ccccc3)CCC2)s1,-8.019%
7,Cc1ccsc1C(=O)N1CCCC(c2[nH]ncc2S(C)(=O)=O)C1 (stereo unspecified),116.3%
8,CN1CCC(CO[C@H]2CN(C(=O)c3cccn3C)[C@@H]3COC[C@H]23)CC1,-44.74%
9,Cc1ccc(-c2ccc(C(=O)NCCC(=O)N(C)C)c(F)c2)cc1,-15.57%
10,Cc1cccn2c(CNC(C)CO)cnc12 (stereo unspecified),5.706%
11,CCS(=O)(=O)N1CCCC(c2nc3ccccc3n2C(C)C)C1 (stereo unspecified),-13.43%
12,CC(=O)N1CCN(CCNc2ncc(Br)cc2C)CC1,3.175%
13,Cc1cnn(CCNCC(=O)NCc2ccccc2)c1,3.726%
14,CN(C)S(=O)(=O)c1ccc(-c2nc(C#N)c(NC3CCCCC3)o2)o1,126.8%
15,CCCC(=O)NC1CCc2c(ccc(=O)n2Cc2csc(C)n2)C1.O=C(O)C(F)(F)F (stereo unspecified),92.99%
16,Cc1nc(C2CCCN(C(=O)c3ccc(OCC4CC4)cc3)C2)no1 (stereo unspecified),-3.23%
17,O=C1CC(CNc2cncc(Cl)n2)c2ccccc2N1 (stereo unspecified),-4.513%
18,Cc1[nH]ncc1C(=O)N1CCCC(c2cc(C(F)(F)F)[nH]n2)C1 (stereo unspecified),-5.603%
19,Cc1nnc(NCCc2coc(-c3ccc(F)cc3)n2)c(C#N)c1C,5.844%
20,COc1cc(C)nc(N2CCN(C(=O)c3cc(Cl)c[nH]3)CC2)n1,7.277%
21,CN(Cc1cccnc1)[C@@H]1CN(c2ncc(F)cn2)[C@@H]2CCCO[C@H]12,115.7%
22,O=C(O)C(F)(F)F.O=C(c1cnccn1)N1CCCC2(CCN(Cc3ccsc3)C2)C1 (stereo unspecified),100.1%
23,CNC(=O)c1cc2c(nc1NCC1CC1)CCNCC2,13.18%
24,CSc1ccsc1C(=O)NCCNC(=O)C1CC1,-5.162%
25,CN(Cc1cn2c(n1)CN(C(N)=O)CC2)Cc1ccco1,9.855%
26,COCCOCCCC(=O)N1CCC(Cc2ccccc2OC)CC1,-18.09%

row,Compound,Percent Effect
1,Cc1ccc(C(=O)N2CCC(c3noc(-c4cccnc4)n3)CC2)cn1,104.3%
2,Cc1cnc2n(c1=O)CC(C(=O)NC1CC1)CS2 (stereo unspecified),-10.47%
3,O=C(COc1cccnc1)N1CCOC(C(F)(F)F)C1 (stereo unspecified),-4.014%
4,O=C(CCc1ccc(C(F)(F)F)cc1)N1CCCS1(=O)=O,-13.79%
5,CCOCC(=O)N1CCC(Oc2ccc(C(F)(F)F)cn2)CC1,5.97%
6,Cc1nnc(CN(C)C2CCN(c3cccc(-c4cscn4)c3)CC2)o1,-15.24%
7,Cn1c(Cn2ncc(N3CCCCC3)cc2=O)nc2ccccc21,93.17%
8,CN(C)CCN(C)C(=O)Nc1cc(F)cc(N2CCCC2)c1,23.94%
9,COc1ccccc1NC(=O)c1ccc(C)n1C,99.48%
10,CC(=O)NCC(=O)N1CCOC2(CCCN(c3ccc(C)nn3)C2)C1 (stereo unspecified),107.9%
11,Cc1cc(C)n(CC(C)NCCn2nc(C)c(Cl)c2C)n1 (stereo unspecified),9.985%
12,Cn1cc(C2CCCN2C(=O)CCn2ccc3ccccc32)cn1 (stereo unspecified),20.59%
13,c1ncn(Cc2ccc(CNCc3ccc4c(c3)OCCO4)cc2)n1,118.2%
14,COCCNC(=O)c1ccc(NCc2csc(C)n2)cc1Cl,103.1%
15,O=C(O)C(F)(F)F.O=C(O)C(F)(F)F.c1csc(CN2CCOCC3(CCN(C4CCOCC4)C3)C2)n1 (stereo unspecified),4.386%
16,CCc1noc(C2CCN(C(=O)CCn3nc(C)cc3C)CC2)n1,2.839%
17,O=C(Nc1cc(C(F)(F)F)c[nH]c1=O)N1CCCSCC1,-10.12%
18,CN(C)C(C(=O)NCC1(C)COC1)c1cccc(F)c1 (stereo unspecified),3.319%
19,CCOc1ccccc1CN(CC)Cc1ccc(S(C)(=O)=O)cc1,14.95%
20,CCOC(=O)c1n[nH]cc1CN1CCOC(Cc2ccc(OC)cc2)C1 (stereo unspecified),-36.24%
21,O=C(C1CCOCC1)N1C[C@@H](F)[C@@H](OCc2nc3cc(F)ccc3[nH]2)C1,-12.95%
22,CCOc1ccc(Cl)c(C(=O)N2CCN(c3ccncc3)CC2)n1,119.1%
23,CCCn1cnnc1CN(C)C(=O)C1CCCN(C2CCN(C)CC2)C1 (stereo unspecified),120.4%
24,Cn1nc(C2CC2)c2c1NC(=O)CC2c1cc(CN2CCCC2)cs1 (stereo unspecified),-26.2%
